Several values for one entry are separate records, joined by “and”; a condition that tells them apart may be missing. Equal values may be shown once. Hit rate of the full screen: of about 5,500 compounds, about 2,000 (36%) were called active. About 18% were inconclusive and are not listed. Rule as the data show it: active = normalized growth mostly below about 0.91 (no sharp cut-off); inconclusive = no clear call, values can overlap the other calls; inactive = mostly above about 0.92. This is one part of the list.
Experiment: chemical genetic growth profiling, strain panel (AID 1159580);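 also: tested at 20 µM; growth read once vehicle control cultures reached saturation at 30 °C; 1 = growth at the plate median or of vehicle wells; lower values mean less growth of the strain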
Conditions: S. cerevisiae deletion strains, growth OD

Measured: normalized growth

Nc1ccc(S(=O)(=O)Nc2ccnn2-c2ccccc2)cc1
inactive: locus YAL013W, strain DEP1, stronger effect = lower value 1.04 | locus YAL021C, strain ccr4, stronger effect = lower value 0.986 | locus YAL026C, strain drs2, stronger effect = lower value 0.977 | locus YAL030W, strain snc1, stronger effect = lower value 1.01 | locus YAL040C, strain CLN3, stronger effect = lower value 1.02 | locus YBL061C, strain skt5, stronger effect = lower value 1.01 | locus YBR009C, strain hhf1, stronger effect = lower value 1.01 | locus YBR021W, strain FUR4, stronger effect = lower value 0.994 | locus YBR023C, strain chs3, stronger effect = lower value 0.999 | locus YBR171W, strain sec66, stronger effect = lower value 0.993 | locus YBR229C, strain ROT2, stronger effect = lower value 1.01 | locus YBR231C, strain swc5, stronger effect = lower value 1.01 | locus YBR279W, strain paf1, stronger effect = lower value 0.996 | locus YCL011C, strain gbp2, stronger effect = lower value 0.982 | locus YCL016C, strain dcc1, stronger effect = lower value 0.999 | locus YCL029C, strain bik1, stronger effect = lower value 0.995 | locus YCL061C, strain MRC1 (second series), stronger effect = lower value 1.02 | locus YCL061C, strain MRC1, stronger effect = lower value 0.997 | locus YCL069W, strain vba3, stronger effect = lower value 0.991 | locus YCR088W, strain abp1, stronger effect = lower value 0.982 | locus YDL005C, strain med2, stronger effect = lower value 0.98 | locus YDL035C, strain GPR1, stronger effect = lower value 0.999 | locus YDL040C, strain nat1, stronger effect = lower value 0.993 | locus YDL074C, strain BRE1, stronger effect = lower value 1.02 | locus YDL101C, strain DUN1, stronger effect = lower value 1.02 | locus YDL134C, strain PPH21, stronger effect = lower value 0.995 | locus YDL185W, strain tfp1, stronger effect = lower value 1 | locus YDL192W, strain arf1, stronger effect = lower value 0.995 | locus YDR001C, strain nth1, stronger effect = lower value 0.994 | locus YDR069C, strain doa4, stronger effect = lower value 0.999 | locus YDR101C, strain arx1, stronger effect = lower value 1.01 | locus YDR137W, strain rgp1, stronger effect = lower value 0.938 | locus YDR150W, strain NUM1, stronger effect = lower value 1.02 and 1.01 | locus YDR159W, strain sac3, stronger effect = lower value 1.02 | locus YDR162C, strain NBP2, stronger effect = lower value 0.999 | locus YDR195W, strain ref2 0.961 | locus YDR297W, strain sur2, stronger effect = lower value 0.998 | locus YDR318W, strain mcm21, stronger effect = lower value 0.99 | locus YDR334W, strain swr1, stronger effect = lower value 0.95 | locus YDR335W, strain msn5, stronger effect = lower value 0.998 | locus YDR363W, strain ESC2, stronger effect = lower value 1.01 | locus YDR388W, stronger effect = lower value 1 | locus YDR392W, strain spt3, stronger effect = lower value 0.96 | locus YDR502C, strain sam2, stronger effect = lower value 1.03 | locus YEL003W, strain gim4, stronger effect = lower value 0.986 | locus YEL037C, strain rad23, stronger effect = lower value 0.991 | locus YEL061C, strain CIN8 (second series), stronger effect = lower value 0.992 | locus YEL061C, strain CIN8, stronger effect = lower value 1.01 | locus YER002W, strain NOP16, stronger effect = lower value 1.01 | locus YER015W, strain faa2, stronger effect = lower value 0.997 | locus YER016W, strain bim1, stronger effect = lower value 1.01 | locus YER110C, stronger effect = lower value 0.993 | locus YER111C, strain swi4, stronger effect = lower value 1.01 | locus YER155C, strain BEM2 (second series), stronger effect = lower value 1 | locus YER155C, strain BEM2, stronger effect = lower value 1.01 | locus YER167W, strain BCK2, stronger effect = lower value 1 | locus YFR010W, strain ubp6, stronger effect = lower value 0.986 | locus YGL078C, strain dbp3, stronger effect = lower value 0.999 | locus YGL086W, strain mad1, stronger effect = lower value 1 | locus YGL167C, strain pmr1, stronger effect = lower value 1 | locus YGL173C, strain kem1, stronger effect = lower value 0.986 | locus YGL227W, strain vid30, stronger effect = lower value 0.998 | locus YGL240W, strain doc1, stronger effect = lower value 1.02 | locus YGL248W, strain PDE1, stronger effect = lower value 1.01 | locus YGL253W, strain hxk2, stronger effect = lower value 0.988 | locus YGR135W, strain pre9, stronger effect = lower value 0.994 | locus YGR229C, strain SMI1, stronger effect = lower value 1.03 | locus YGR252W, strain gcn5, stronger effect = lower value 0.958 | locus YHR013C, strain ard1, stronger effect = lower value 1.04 | locus YHR027C, strain rpn1, stronger effect = lower value 0.987 | locus YHR030C, strain SLT2, stronger effect = lower value 1.01 and 0.958 | locus YHR079C, strain IRE1 (second series), stronger effect = lower value 0.994 | locus YHR079C, strain IRE1, stronger effect = lower value 0.967 | locus YHR094C, strain hxt1, stronger effect = lower value 0.988 | locus YHR129C, strain ARP1, stronger effect = lower value 1.01 | locus YHR142W, strain chs7, stronger effect = lower value 0.965 | locus YHR200W, strain rpn10, stronger effect = lower value 0.991 | locus YIL066C, strain RNR3, stronger effect = lower value 1.02 | locus YIL073C, strain SPO22, stronger effect = lower value 0.972 | locus YIL125W, strain kgd1, stronger effect = lower value 1 | locus YIR030C, strain dcg1, stronger effect = lower value 0.993 | locus YJL092W, strain hpr5, stronger effect = lower value 0.984 | locus YJL095W, strain BCK1 (second series), stronger effect = lower value 0.996 | locus YJL095W, strain BCK1, stronger effect = lower value 1.05 and 0.981 | locus YJL115W, strain asf1, stronger effect = lower value 0.965 | locus YJL129C, strain trk1, stronger effect = lower value 0.991 | locus YJL134W, strain LCB3, stronger effect = lower value 1 | locus YJL154C, strain vps35, stronger effect = lower value 0.979 | locus YJL164C, strain tpk1, stronger effect = lower value 0.994 | locus YJL166W, strain qcr8, stronger effect = lower value 1.01 | locus YJL168C, strain set2, stronger effect = lower value 0.996 | locus YJL187C, strain SWE1 (second series), stronger effect = lower value 1.02 | locus YJL187C, strain SWE1, stronger effect = lower value 1 | locus YJR043C, strain POL32, stronger effect = lower value 1 | locus YJR066W, strain TOR1, stronger effect = lower value 0.888
